# Assay results from PMC11062922 (Nature Chemical Biology, 2023).
# Read-outs that look alike come from different tables or passages of the source.
# Legend:
# Parameters in all cases: species or system human, MV4-11 + K-562 + COLO205 + SK-N-BE2 + OVCAR-8
# ABL1 = conditions: read-out: apparent Kd, n = 1
# ABL2 = conditions: read-out: apparent Kd, n = 1
# AURKB = conditions: read-out: apparent Kd, n = 1
# BTK = conditions: read-out: apparent Kd, n = 1
# EPHB1 = conditions: read-out: apparent Kd, n = 1
# LCK = conditions: read-out: apparent Kd, n = 1
# MAP3K11 = conditions: read-out: apparent Kd, n = 1
# NUAK2 = conditions: read-out: apparent Kd, n = 1
# PAK6 = conditions: read-out: apparent Kd, n = 1
# PTK6 = conditions: read-out: apparent Kd, n = 1
# RPS6KA3 = conditions: read-out: apparent Kd, n = 1
# ACVR1B = conditions: read-out: apparent Kd, n = 1
# CIT = conditions: read-out: apparent Kd; compound concentrations:100 nM and 1000 nM (sheet 'Samples'); n = 1
# TTK = conditions: read-out: apparent Kd, n = 1
# PIK3CD = conditions: read-out: apparent Kd, n = 1
# CDC42BPB = conditions: read-out: apparent Kd, n = 1
# PKN2 = conditions: read-out: apparent Kd, n = 1
# PRKCA = conditions: read-out: apparent Kd, n = 1
# RPS6KB1 = conditions: read-out: apparent Kd, n = 1
# [1] = compound concentrations:100 nM and 1000 nM (sheet 'Samples')
smiles,measurement,setting,value
O=C1NC(=O)C(N2CCc3ccccc32)=C1c1ccccc1Cl [SB-373598],potency estimated from few doses,ABL1; [1],172 nM
same,potency estimated from few doses,ABL2; [1],329 nM
same,potency estimated from few doses,AURKB; [1],466 nM
same,potency estimated from few doses,BTK; [1],124 nM
same,potency estimated from few doses,EPHB1; [1],373 nM
same,potency estimated from few doses,LCK; [1],138 nM
same,potency estimated from few doses,MAP3K11; [1],1040 nM
same,potency estimated from few doses,NUAK2; [1],780 nM
same,potency estimated from few doses,PAK6; [1],419 nM
same,potency estimated from few doses,PTK6; [1],606 nM
same,potency estimated from few doses,RPS6KA3; [1],966 nM
Clc1cc(Cl)cc(Nc2ccnc(Nc3cc(Cl)cc(Cl)c3)n2)c1 [GSK175726A],potency estimated from few doses,"ABL1; compound concentrations: 100 nM and 1000 nM (sheet 'Samples'), CATDS: 2.5998529843594201E-2",83.2 nM
same,potency estimated from few doses,"ABL2; compound concentrations: 100 nM and 1000 nM (sheet 'Samples'), CATDS: 0.155143101703651",7.68 nM
same,potency estimated from few doses,"AURKB; compound concentrations: 100 nM and 1000 nM (sheet 'Samples'), CATDS: 1.17744273258488E-2",461 nM
same,potency estimated from few doses,"BTK; compound concentrations: 100 nM and 1000 nM (sheet 'Samples'), CATDS: 2.6199359146872301E-2",82.1 nM
same,potency estimated from few doses,"EPHB1; compound concentrations: 100 nM and 1000 nM (sheet 'Samples'), CATDS: 3.1891027827673897E-2",60 nM
same,potency estimated from few doses,"LCK; compound concentrations: 100 nM and 1000 nM (sheet 'Samples'), CATDS: 2.0638344047220501E-2",125 nM
same,potency estimated from few doses,"PAK6; compound concentrations: 100 nM and 1000 nM (sheet 'Samples'), CATDS: 9.3443297736164402E-3",1060 nM
same,potency estimated from few doses,"PTK6; compound concentrations: 100 nM and 1000 nM (sheet 'Samples'), CATDS: 9.7207770515578794E-3",894 nM
same,potency estimated from few doses,"RPS6KA3; compound concentrations: 100 nM and 1000 nM (sheet 'Samples'), CATDS: 8.5170276758985107E-3",1660 nM
Cl.Nc1c(C(=O)c2cccc(C#CCN3CCCCC3)c2)cnn1-c1ccc(F)cc1 [RO1154461-001],potency estimated from few doses,"ABL1; compound concentrations: 100 nM and 1000 nM (sheet 'Samples'), CATDS: 1.29854856136426E-2",806 nM
same,potency estimated from few doses,"ABL2; compound concentrations: 100 nM and 1000 nM (sheet 'Samples'), CATDS: 1.9255632348685402E-2",323 nM
same,potency estimated from few doses,"BTK; compound concentrations: 100 nM and 1000 nM (sheet 'Samples'), CATDS: 1.2670518401124599E-2",863 nM
same,potency estimated from few doses,"EPHB1; compound concentrations: 100 nM and 1000 nM (sheet 'Samples'), CATDS: 2.02427776556733E-2",292 nM
same,potency estimated from few doses,"LCK; compound concentrations: 100 nM and 1000 nM (sheet 'Samples'), CATDS: 1.3782974497271E-2",687 nM
same,potency estimated from few doses,"NUAK2; compound concentrations: 100 nM and 1000 nM (sheet 'Samples'), CATDS: 1.07977981674066E-2",1430 nM
same,potency estimated from few doses,"PAK6; compound concentrations: 100 nM and 1000 nM (sheet 'Samples'), CATDS: 1.2359364494815299E-2",927 nM
same,potency estimated from few doses,"PTK6; compound concentrations: 100 nM and 1000 nM (sheet 'Samples'), CATDS: 1.35601917152245E-2",717 nM
Nc1nc(Nc2ccccc2)cc(-c2ccc3c(N)n[nH]c3c2)n1 [GSK2225749A],potency estimated from few doses,ACVR1B; [1],293 nM
CN(C)CC(O)COc1ccc(Nc2nccc(-c3cnn4nc(N5CCOCC5)ccc34)n2)cc1 (centres unmarked) [GW767488X],potency estimated from few doses,CIT,998 nM
same,potency estimated from few doses,TTK; [1],2040 nM
CS(=O)(=O)Nc1cccc(-c2ccc3c(NC(=O)C4CC4)n[nH]c3c2)c1 [SB-742864],potency estimated from few doses,"PIK3CD; compound concentrations: 100 nM and 1000 nM (sheet 'Samples'), CATDS: 0.40980617743007602",162 nM
CCn1c(-c2nonc2N)nc2c(C#CC(C)(C)O)nc(O[C@@H](CN)c3ccccc3)cc21.O=C(O)C(F)(F)F [GSK1007102B],potency estimated from few doses,CDC42BPB; [1],1280 nM
same,potency estimated from few doses,CIT,21.1 nM
same,potency estimated from few doses,PAK6; [1],1090 nM
same,potency estimated from few doses,PKN2; [1],390 nM
same,potency estimated from few doses,PRKCA; [1],1410 nM
same,potency estimated from few doses,RPS6KB1; [1],1890 nM
Cc1ccccc1-n1ncc(C(=O)c2ccccc2)c1N [RO1151248-000],potency estimated from few doses,"ABL2; compound concentrations: 100 nM and 1000 nM (sheet 'Samples'), CATDS: 2.8713823072650399E-2",630 nM
same,potency estimated from few doses,"PIK3CD; compound concentrations: 100 nM and 1000 nM (sheet 'Samples'), CATDS: 6.44780865676087E-2",184 nM
same,potency estimated from few doses,"PTK6; compound concentrations: 100 nM and 1000 nM (sheet 'Samples'), CATDS: 2.16089189660327E-2",1160 nM
CN(c1ccc(NC(=O)NCCN2CCOCC2)cc1)c1ccnc(Nc2ccc(CS(C)(=O)=O)cc2)n1.Cl [GW830365A],potency estimated from few doses,"AURKB; compound concentrations: 100 nM and 1000 nM (sheet 'Samples'), CATDS: 8.1167400456920294E-2",384 nM
CS(=O)(=O)Nc1ccc(-c2ccnc3[nH]ccc23)cc1 [GSK993273A],potency estimated from few doses,PIK3CD; [1],183 nM
CC(C)Nc1cc(-c2ccc3c(N)n[nH]c3c2)nc(N)n1 [GSK2221681A],potency estimated from few doses,ACVR1B; [1],803 nM
Cc1cccc(Nc2nc(N[C@H]3CCNC3)ncc2C(N)=O)c1.Cl [GSK2197149A],potency estimated from few doses,MAP3K11; [1],1330 nM
same,potency estimated from few doses,PIK3CD; [1],10.5 nM
same,potency estimated from few doses,PRKCA; [1],437 nM
O=C(O)C(F)(F)F.O=C(O)C(F)(F)F.O=c1[nH]ccc2nc(N[C@@H]3CCCNC3)nc(Nc3ccc(S(=O)(=O)N4CCOCC4)cc3)c12.O=c1[nH]ccc2nc(N[C@@H]3CCCNC3)nc(Nc3ccc(S(=O)(=O)N4CCOCC4)cc3)c12 [GSK2177277A],potency estimated from few doses,"AURKB; compound concentrations: 100 nM and 1000 nM (sheet 'Samples'), CATDS: 9.0566947478628902E-3",373 nM
same,potency estimated from few doses,"CDC42BPB; compound concentrations: 100 nM and 1000 nM (sheet 'Samples'), CATDS: 1.0245441654914001E-2",255 nM
same,potency estimated from few doses,"MAP3K11; compound concentrations: 100 nM and 1000 nM (sheet 'Samples'), CATDS: 9.6570166700827697E-3",305 nM
same,potency estimated from few doses,"NUAK2; compound concentrations: 100 nM and 1000 nM (sheet 'Samples'), CATDS: 4.5069810988754302E-2",13.3 nM
same,potency estimated from few doses,"PAK6; compound concentrations: 100 nM and 1000 nM (sheet 'Samples'), CATDS: 6.8069472857734698E-3",1140 nM
same,potency estimated from few doses,"PKN2; compound concentrations: 100 nM and 1000 nM (sheet 'Samples'), CATDS: 1.4426641074697899E-2",105 nM
same,potency estimated from few doses,"PRKCA; compound concentrations: 100 nM and 1000 nM (sheet 'Samples'), CATDS: 8.97994124779509E-3",383 nM
same,potency estimated from few doses,"RPS6KA3; compound concentrations: 100 nM and 1000 nM (sheet 'Samples'), CATDS: 8.0041967490872001E-3",573 nM
same,potency estimated from few doses,"TTK; compound concentrations: 100 nM and 1000 nM (sheet 'Samples'), CATDS: 6.1777236356659101E-3",1950 nM
CN(C)CCNC(=O)Nc1ccc(N(C)c2ccnc(Nc3ccc(CS(C)(=O)=O)cc3)n2)cc1.Cl [GW830900A],potency estimated from few doses,AURKB; [1],387 nM
same,potency estimated from few doses,TTK; [1],2150 nM
COc1cc(Nc2nccc(-c3cnn4ncccc34)n2)cc(OC)c1 [GW801372X],potency estimated from few doses,"MAP3K11; compound concentrations: 100 nM and 1000 nM (sheet 'Samples'), CATDS: 1.8293530288082401E-2",1660 nM
same,potency estimated from few doses,"PIK3CD; compound concentrations: 100 nM and 1000 nM (sheet 'Samples'), CATDS: 4.4256260948390198E-2",135 nM
CC(=O)N[C@@H](Cc1ccc(OP(=O)(O)O)cc1)C(=O)N[C@H]1CCC(=O)N2CCC[C@@H](C(=O)NCc3ccc(Cl)cc3)N2C1=O [RO0325308-000],potency estimated from few doses,ABL2; [1],60.3 nM
same,potency estimated from few doses,EPHB1; [1],71.6 nM
Cc1n[nH]c2cc(Nc3ccnc(Nc4cccc(CN5CCOCC5)c4)n3)ccc12 [GW682569X],potency estimated from few doses,"PIK3CD; compound concentrations: 100 nM and 1000 nM (sheet 'Samples'), CATDS: 0.35370860335397603",121 nM
COc1cc[nH]c1/C=C1\C(=O)Nc2ccc(F)c(C#CC3(O)CCNCC3)c21.Cl [RO0282986-001],potency estimated from few doses,"RPS6KA3; compound concentrations: 100 nM and 1000 nM (sheet 'Samples'), CATDS: 1.1263723561624001E-2",868 nM
same,potency estimated from few doses,"TTK; compound concentrations: 100 nM and 1000 nM (sheet 'Samples'), CATDS: 9.4369633718921209E-3",1690 nM
O=C(O)C(F)(F)F.O=c1[nH]ccc2nc(N[C@@H]3CCNC3)nc(Nc3cc(Cl)cc(Cl)c3)c12 [GSK2188764A],potency estimated from few doses,CDC42BPB; [1],1870 nM
same,potency estimated from few doses,MAP3K11; [1],813 nM
same,potency estimated from few doses,PAK6; [1],538 nM
same,potency estimated from few doses,PRKCA; [1],905 nM
same,potency estimated from few doses,RPS6KB1; [1],1520 nM
COc1ccc(Nc2nccc(-c3ccc(NC(=O)c4cc5cc(F)ccc5[nH]4)cc3)n2)cc1 [GSK1229496A],potency estimated from few doses,"ACVR1B; compound concentrations: 100 nM and 1000 nM (sheet 'Samples'), CATDS: 0.38937877773487001",643 nM
COc1cc(Nc2nccc(N3CCC(NC(=O)c4cccc(NC(C)=O)c4)C3)n2)cc(OC)c1OC (centres unmarked) [GSK1379754A],potency estimated from few doses,"RPS6KB1; compound concentrations: 100 nM and 1000 nM (sheet 'Samples'), CATDS: 8.2773531247457094E-2",1830 nM
Cl.Cl.NC(CNC(=O)c1cc(Br)c(-c2ccnc3[nH]ccc23)s1)c1ccccc1.NC(CNC(=O)c1cc(Br)c(-c2ccnc3[nH]ccc23)s1)c1ccccc1 (centres unmarked) [GSK1322949A],potency estimated from few doses,"CDC42BPB; compound concentrations: 100 nM and 1000 nM (sheet 'Samples'), CATDS: 4.7345157694920897E-2",499 nM
same,potency estimated from few doses,"NUAK2; compound concentrations: 100 nM and 1000 nM (sheet 'Samples'), CATDS: 3.0654913086493301E-2",1150 nM
